Data: PubChem BioAssay (NCI)
Compounds without any hit were thinned out: in the full panel of roughly 83,000, 20% have a hit.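 For each line, cells grew in 96-well plates with the test compound present at a single concentration for 48 hours.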 A number with no mark means an inactive call. Activity calls are given as the source filed them. Rule for the calls: active = growth percent below 10; inactive = the rest.

Tests used:
Experiment in all cases: NCI-60 one-dose screen, 48 h (100 = growth as untreated, 0 = no growth, -100 = all killed)
Details in all cases: 10 µM unless noted
HCT-15 colon = tested on: HCT-15 colon
HT29 colon = tested on: HT29 colon
SNB-75 CNS = tested on: SNB-75 CNS
SNB-19 CNS = tested on: SNB-19 CNS
U251 CNS = tested on: U251 CNS
PC-3 prostate = tested on: PC-3 prostate
SK-MEL-5 melanoma = tested on: SK-MEL-5 melanoma
UACC-62 melanoma = tested on: UACC-62 melanoma
LOX IMVI melanoma = tested on: LOX IMVI melanoma
SK-MEL-28 melanoma = tested on: SK-MEL-28 melanoma
SK-MEL-2 melanoma = tested on: SK-MEL-2 melanoma
EKVX NSCLC = tested on: EKVX NSCLC
SN12C renal = tested on: SN12C renal
UO-31 renal = tested on: UO-31 renal
TK-10 renal = tested on: TK-10 renal
ACHN renal = tested on: ACHN renal
CAKI-1 renal = tested on: CAKI-1 renal
A498 renal = tested on: A498 renal
MOLT-4 leukemia = tested on: MOLT-4 leukemia
CCRF-CEM leukemia = tested on: CCRF-CEM leukemia

Compound | growth (HCT-15 colon) | growth (HT29 colon) | growth (SNB-75 CNS) | growth (SNB-19 CNS) | growth (U251 CNS) | growth (PC-3 prostate) | growth (SK-MEL-5 melanoma) | growth (UACC-62 melanoma) | growth (LOX IMVI melanoma) | growth (SK-MEL-28 melanoma) | growth (SK-MEL-2 melanoma) | growth (EKVX NSCLC) | growth (SN12C renal) | growth (UO-31 renal) | growth (TK-10 renal) | growth (ACHN renal) | growth (CAKI-1 renal) | growth (A498 renal) | growth (MOLT-4 leukemia) | growth (CCRF-CEM leukemia)
CN(C)c1ccc(CNCCO)cc1 | 106% | 69.1% | 101% | 98.5% | 89.4% | 68.5% | 99.9% | 90.2% | 102% | 81.7% | 65.8% | 103% | 99.9% | 91.5% | 82.9% | 102% | 101% | 111% | 99% | 
Cc1ccc(Cc2cnc(NC(=O)/C=C/c3ccc(C)o3)s2)cc1 | 19.9% | 11.4% | 26.7% | 56.4% | 41.9% | 33.3% | 23.8% | 31.9% | 49.5% | 65.5% | 53.8% | 49.7% | 51.7% | 48.5% | 68% | 40.4% | 36% | 25.1% | 37.6% | 
CC(=O)N1N=C(c2ccc(Nc3nc(Nc4ccc(F)cc4)nc(Nc4ccc(F)cc4)n3)cc2)CC1c1ccc(N(C)C)cc1 (configuration not stated) | 46.9% | 50.7% | 62.7% | 66.2% | 49.8% | 32.8% | 29.3% | 57% | 52.5% | 64.2% | 40.3% | 47.5% | 100% | 34% | 72.9% | 58.7% | 59.3% | 63.5% | 14.2% | -2.06% (active)
Cc1c(O)cc(-c2cnc(N/N=C/c3ccccc3)s2)c(O)c1C | 79.1% | 104% | 98% | 105% | 97.9% | 69.7% | 85.8% | 81.9% | 79.9% | 92.2% | 104% | 87.2% | 95.6% | 79.9% | 129% | 99.4% | 91.7% | -20.4% (active) | 9.73% (active) | 8.48% (active)
Cc1ccc(S(=O)(=O)c2nc(-c3ccccc3)oc2SCC(N)=O)cc1 | 95.3% | 85.7% | 90.4% | 99.5% | 105% | 85.6% | 94.9% | 105% | 96% | 108% | 94.3% | 95.8% | 106% | 85.5% | 85.7% | 99.5% | 87.3% | 80.3% | 90.6% | 
CCOC(=O)C(CCN(C)C)c1ccccc1 (configuration not stated) | 105% | 92.1% | 81.1% | 105% | 103% | 86.6% | 103% | 102% | 98.3% | 97.8% | 101% | 101% | 99.5% | 90.9% | 95% | 104% | 94.5% | 107% | 116% | 93.2%
CS(=O)(=O)Nc1cc(-c2ccc3ncnc(Nc4ccc5c(cnn5Cc5ccncc5)c4)c3c2)cnc1Cl | 92.3% | 64.8% | 8.94% (active) | 60% | 52.7% | 57.7% | 52.5% | 32.5% | 22% | 32.5% | -0.132% (active) | 75.9% | 54.7% | 57.5% | 39.1% | 89.9% | 40.7% | 2.83% (active) | 57.1% | 33.1%
O=C(/C=C/C12c3ccccc3C(c3ccccc31)C1C(=O)NC(=O)C12)c1ccco1 (configuration not stated) | 21.7% | 13.1% | -2.52% (active) | 30.9% | 15.9% | 31.9% | 46% | 30.8% | 16.1% | 44.3% | 7.24% (active) | 55.6% | 22.6% | 42% | 33.6% | 45.6% | 48.1% | 61.7% | 6.25% (active) | -5.48% (active)
CNC(=O)Nc1ccc(-c2ccc3ncnc(Nc4cccc(Cl)c4)c3c2)cc1 | 45.9% | 29% | 54.6% | 69.6% | 54.9% | 45.1% | 56.1% | 64.7% | 60.8% | 58.9% | 65.9% | 2% (active) | 62.3% | 46.5% | -3.72% (active) | 34.2% | 32.1% | -8.06% (active) | 36.7% | 
C=C1C(=O)O[C@H]2[C@H]1CC/C(COC(=O)C(=O)c1c[nH]c3ccc(Cl)cc13)=C\CC[C@@]1(C)O[C@@H]21 | -58.4% (active) | -52.7% (active) | -97% (active) | -71.6% (active) | -93.1% (active) | -74.4% (active) | -97.6% (active) | -81.8% (active) | -92.7% (active) | -72.4% (active) | -58.9% (active) | -73.6% (active) | -86.8% (active) | -94.4% (active) | -96.4% (active) | -84.3% (active) | -87.5% (active) | -87.4% (active) | -12.4% (active) | 
C=C(C)[C@@H]1CC[C@]2(C(=O)Nc3ccccn3)CC[C@]3(C)[C@H](CC[C@@H]4[C@@]5(C)CCCNC(C)(C)[C@@H]5CC[C@]43C)[C@@H]12 | 13.1% | 4.13% (active) | 33.4% | 25% | 10.4% | 17.3% | -96.5% (active) | 36.1% | 10.9% | 31.9% | 41.2% | 25.3% | 20.8% | 55.9% | 28.4% | 33.4% | 34.8% | 18.9% | -0.121% (active) | 
O=C1C=C(SCCO)C(=O)c2ccccc21 | -68.5% (active) | 95.7% | -83.9% (active) | 15% | -37.2% (active) | 62.3% | -98% (active) | 22.3% | -57.5% (active) | 42.9% | 28.4% | 53.5% | -87.1% (active) | -37.4% (active) | 95.9% | -74% (active) | 47.5% | 113% | 2.43% (active) | 
COc1ccc(C=Nc2c(C(=O)Nc3cccc(Cl)c3C)sc3nc(C)c(C(=O)/C=C/c4ccc(OC)cc4)cc23)cc1 | 19.6% | 9.21% (active) | -11.3% (active) | 11.7% | 23.6% | 32.8% | 3.54% (active) | 7.41% (active) | 19% | 38.3% | 42.2% | 43.2% | 21% | 35.9% | 36.5% | 36.1% | 24% | -4.79% (active) | 52.2% | 19.7%
C=CN(C(=O)N1CCN(c2cc3c(cc2F)c(=O)c(C(=O)O)cn3C2CC2)CC1)c1nc(-c2ccc(Cl)cc2)cs1 | 24.6% | 40.2% | 80% | 59.5% | 23.6% | 40.3% | 81.9% | 60.3% | 28.6% | 62% | 86.5% | 81.8% | 54.5% | 55.9% | 83.6% | 70.5% | 2.83% (active) | 56% | 58.2% | 33.5%
CN1CCN(c2ccc(NC3=CC(=O)c4ncncc4C3=O)cc2)CC1 | -71.7% (active) | -29% (active) | -94.7% (active) | -91.9% (active) | -82.3% (active) | -8.86% (active) | -94% (active) | -89.8% (active) | -63.8% (active) | -75.3% (active) | -54% (active) | -87.1% (active) | -75.6% (active) | -98.3% (active) | -82.3% (active) | -96.2% (active) | -96% (active) | -36.7% (active) | -28.4% (active) | 
